Shown are actives, neighbours in structure and some others; about 22% of the full set was active somewhere.
F-actin modifier = modifiers of F-actin cytoskeleton organization, primary screen, imaging, HUVEC, phalloidin staining, high-content imaging; HUVEC TNFa F-actin phalloidin imaging; inhibition, % at 2 µM; 91,000 compounds, 0.18% hits; AID 836, 2007;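 active means inhibition above the batch mean plus 3 SD and confirmed as a hit by visual image inspection, cut at about 30% in these data, passing the limit was not always enough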
CYP2C9 inh = blockers of cytochrome P450 2C9 activity – biochemical, luminescence, ADME assay, primary screen; CYP2C9 Supersomes, luciferin-H conversion; inhibition, % at 5 µM; 96,000 compounds, 20% hits;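 active means blocking of liver enzyme CYP2C9 beyond about 50% at 5 µM, limit read from the data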
CYP2C19 inhib = blockers of cytochrome P450 2C19 activity – biochemical, luminescence, ADME assay, primary screen | 96,000 compounds, 21% hits | inhibition, % at 5 µM | CYP2C19 Supersomes, luciferin-H EGE luminescence, 30 min | P33261;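 active means CYP2C19 inhibition above a set limit at 5 µM in the primary screen, cut at about 50% in these data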;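 further: plate controls were negative control wells for no effect and 2.5 mM tranylcypromine positive control for full effect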
Target sequence (P33261 whole entry, looked up): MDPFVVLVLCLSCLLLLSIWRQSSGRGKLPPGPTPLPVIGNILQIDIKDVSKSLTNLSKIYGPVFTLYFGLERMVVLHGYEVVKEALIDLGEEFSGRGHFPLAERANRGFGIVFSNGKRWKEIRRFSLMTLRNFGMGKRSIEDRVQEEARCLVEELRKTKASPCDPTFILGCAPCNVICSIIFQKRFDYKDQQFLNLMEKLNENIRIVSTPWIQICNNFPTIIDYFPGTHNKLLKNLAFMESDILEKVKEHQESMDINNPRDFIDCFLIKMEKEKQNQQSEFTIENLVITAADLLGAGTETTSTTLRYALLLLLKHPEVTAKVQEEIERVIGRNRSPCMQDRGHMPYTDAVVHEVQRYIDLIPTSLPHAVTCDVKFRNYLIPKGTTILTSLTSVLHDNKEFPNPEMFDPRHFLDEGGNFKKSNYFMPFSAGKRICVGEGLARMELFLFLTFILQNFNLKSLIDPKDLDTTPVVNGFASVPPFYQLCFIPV
CYP2C19 activ = human CYP2C19 activators, primary screen, biochemical, luminescence | activation factor at 5 µM | recombinant CYP2C19, luciferin-H EGE luminescence; active compounds read high; 0 = fully inhibited enzyme, 1 = untreated enzyme | AID 1025, 2008 | Cytochrome P450 2C19 (Homo sapiens), P33261 | 96,000 tested, under 10 active;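 active means activation factor of at least 2 at 5 µM in the primary screen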;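 further: 0 = wells with 2.5 mM tranylcypromine and 1 = vehicle-only wells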
CYP2C9 act = human CYP2C9 activators, primary screen, biochemical, luminescence; recombinant CYP2C9, luciferin-H conversion; active compounds read high; factor 1 = untreated enzyme, 0 = blocked; activation factor at 5 µM; 96,000 compounds, 1.4% hits;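 active means activation factor of 2 or more for CYP2C9 at a 5 µM dose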;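 further: 0 = sulfaphenazole-blocked wells and 1 = vehicle-only wells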
E-sel TNF inh = E-selectin induction blockers in HUVEC – imaging, immunofluorescence, high content, primary screen; HUVEC TNFa-induced E-selectin immunofluorescence; inhibition, % at 2 µM; 120,000 compounds, 0.71% hits;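 active means inhibition above the batch mean plus 3 SD, and confirmed as a hit on visual image review, cut at about 43% in these data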;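 further: 0% = TNF-stimulated DMSO wells and 100% = unstimulated control wells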
An asterisk follows results filed as active; · = not tested or not shown.

SMILES | F-actin modifier | CYP2C9 inh | CYP2C19 inhib | CYP2C19 activ | CYP2C9 act | E-sel TNF inh
O=C1NC2(CCCCC2)C(=O)N1c1ccccc1 | -6 | 10 | 22 | 0.8 | 0.9 | -4
Cc1ccsc1C(C(=O)NC1CCCCC1)N(C(=O)c1csnn1)C1CC1 (stereo not drawn) | -19 | 12 | 64* | 0.4 | 0.9 | 9
Cc1ccc(-n2nc(C)c3cc(C(=O)O)sc32)cc1 | 6 | 4 | -11 | 1.1 | 1 | -8
Cc1ccsc1C1Nc2ccc3ncccc3c2C2=C1C(=O)CC(C)(C)C2 (stereo not drawn) | -2 | 80* | 98* | 0 | 0.2 | 5
Cc1ccc(OCCN2CCN(c3ncnc4sc(C)c(C)c34)CC2)cc1 | -6 | 89* | 86* | 0.1 | 0.1 | ·
Oc1c(C(c2cccs2)N2CCN(c3cccc(Cl)c3)CC2)sc2ncnn12 (stereo not drawn) | · | 54* | 42 | 0.6 | 0.5 | -19
CC(C)OC(=O)C1CC(C)(O)C(=O)C(C(=O)OC(C)C)C1c1ccc([N+](=O)[O-])cc1 (stereo not drawn) | · | · | · | · | · | 8
CSc1ccc(/C=N/NC(=O)CN2CCN(Cc3ccc(C)cc3)CC2)cc1 | · | · | · | · | · | 88*
N#CC(c1ccc(Cl)cc1)N1CCOCC1 (stereo not drawn) | · | · | · | · | · | -34
Cc1ccc(NCc2nnc(SCC(=O)Nc3cccc(O)c3)n2CC2CCCO2)c(C)c1 (stereo not drawn) | · | 81* | 67* | 0.3 | 0.2 | -53
Cc1c(Cl)cccc1NC(=O)c1cccc(OC(F)F)c1 | 15 | 0 | 72* | 0.3 | 1 | -11
Nc1cc(C(=O)c2cccs2)ccc1Cl | -1 | 41 | 87* | 0.1 | 0.6 | ·
CCc1cc2cccc(C)c2nc1SCC(=O)NNC(=O)c1ccco1 | -1 | -48 | -17 | 1.2 | 1.5 | 12
Cc1ccc(S(=O)(=O)/N=C2/NC(=O)/C(=C/c3ccccc3)S2)cc1 | · | · | · | · | · | 7
Cc1cccc(-c2noc(CCCC(=O)Nc3cccnc3)n2)c1 | 42 | 12 | 18 | 0.8 | 0.9 | -6
O=C(NC1CCCCCCC1)C1CCN(S(=O)(=O)N2CCC3(CC2)OCCO3)CC1 | 9 | 52* | 60* | 0.4 | 0.5 | -4
COc1ccc(N2C(=O)NC3CC2(C)Oc2ccccc23)cc1 (stereo not drawn) | · | · | · | · | · | 8
CCOC(=O)C(NC(=O)Nc1ccc(F)cc1)(OCC)C(F)(F)F (stereo not drawn) | 21 | 19 | 50* | 0.5 | 0.8 | -18
CC(C)(C)OC(=O)N1CCC[C@H]1c1nnc(SCc2c(Cl)cccc2Cl)o1 | 22 | 78* | 71* | 0.3 | 0.2 | ·
O=C(C1Cc2ccccc2CN1S(=O)(=O)c1cccs1)N1CCCCCC1 (stereo not drawn) | -2 | 47 | 82* | 0.2 | 0.5 | -17
O=C(CSc1nc2ccccc2n1-c1ccccc1)Nc1ncc(Cl)cc1Cl | · | · | · | · | · | 6
CCn1c(SCc2nc3ccccc3s2)nnc1-c1ccccc1 | 1 | 20 | 99* | 0 | 0.8 | -14
CCOc1ccc(C)cc1S(=O)(=O)n1ccnc1 | · | 61* | 44 | 0.6 | 0.4 | 0
O=C(Cc1cccs1)NCCn1ccc2ccccc21 | · | 18 | 73* | 0.3 | 0.8 | 6
Cc1cc2ccccc2n1CCNC(=O)C(C)Oc1ccccc1 (stereo not drawn) | -1 | 87* | 100* | 0 | 0.1 | 9
SMILES | F-actin modifier | CYP2C9 inh | CYP2C19 inhib | CYP2C19 activ | CYP2C9 act | E-sel TNF inh
CCOC(=O)C1=C(c2ccccc2)NC(SC)=C(C#N)C1c1cccnc1 (stereo not drawn) | · | · | · | · | · | 4
COc1ccc(OC)c(S(=O)(=O)NCc2cn3c(C)csc3n2)c1 | 8 | -19 | -1 | 1 | 1.2 | -15
O=C(NC1CCCCC1)C(c1cccs1)N(C(=O)c1ccco1)c1ccc2c(c1)OCCO2 (stereo not drawn) | -28 | · | · | · | · | 60*
CCSc1nnc(NC(=O)CSc2nc3c(c(=O)n2CC)SC(C)C3)s1 (stereo not drawn) | · | 38 | 3 | 1 | 0.6 | -27
NS(=O)(=O)c1ccc(CCNC(=O)CSc2cccs2)cc1 | · | · | · | · | · | -15
Cc1cc2c(c(=O)o1)C1(C(=O)N(C)c3ccccc31)C(C#N)=C(N)O2 (stereo not drawn) | · | 8 | 2 | 1 | 0.9 | -7
CS(=O)(=O)N(CC(=O)NCc1ccncc1)c1cc(Cl)cc(Cl)c1 | 10 | 87* | 100* | 0 | 0.1 | ·
CCOC(=O)c1oc2ccccc2c1NC(=O)c1cccc(OC)c1 | 29 | 28 | 17 | 0.8 | 0.7 | 4
O=C1C(C=NCc2ccncc2)=C(O)c2ccccc21 | · | 85* | 76* | 0.2 | 0.2 | 21
CCc1c(C)nc2ncnn2c1NCCc1ccccc1 | 42 | 43 | 64* | 0.4 | 0.6 | -9
CC(C)CC(=O)Nc1cccc(C(=O)Nc2ccccc2C(=O)O)c1 | · | 74* | 7 | 0.9 | 0.3 | 12
CC(c1ccccc1F)n1cc(C(=O)NCc2ccncc2)nn1 (stereo not drawn) | · | 69* | 54* | 0.5 | 0.3 | ·
Cc1ccc(-c2nc(CS(=O)CC(=O)NC3CCC(C)CC3)c(C)o2)cc1 (stereo not drawn) | · | 89* | 67* | 0.3 | 0.1 | ·
C[C@@H]1CCC[C@@]2(O[C@H](CCO)C[C@@H](O)[C@@H]2O)O1 | · | · | · | · | · | -20
O=C(COC(=O)c1cc(S(=O)(=O)N2CCOCC2)cs1)c1ccccc1 | · | 21 | 9 | 0.9 | 0.8 | -1
COc1ccccc1C(=O)O/N=C(/C)c1ccc(N2C(=O)C3CCCCC3C2=O)cc1 (stereo not drawn) | 6 | -227 | 54* | 0.5 | 3.3* | 18
O=C(COC(=O)c1ccc(NS(=O)(=O)c2ccc3c(c2)OCCO3)cc1)NC1CC1 | 10 | 62* | 15 | 0.9 | 0.4 | 33
Cc1ccc(NC(=O)c2cc(NC(=O)C3CC=CCC3C(=O)O)ccc2N2CCOCC2)cc1 (stereo not drawn) | · | 1 | -7 | 1.1 | 1 | -23
N#Cc1c(SCC(=O)O)nc(-c2ccccc2)c2c1CCCC2 | · | 29 | 0 | 1 | 0.7 | -6
Cc1nc(-c2ccccc2O)n(-c2ccccc2)n1 | 11 | 68* | 53* | 0.5 | 0.3 | 10
Cc1ccc(-c2ccc(/C=C3\C(=O)ON=C3c3ccccc3)o2)c([N+](=O)[O-])c1 | -2 | 100* | 24 | 0.8 | 0 | -48
O=C(Nc1ccc(O)cc1)/C(=C\c1ccncc1)NC(=O)c1ccccc1 | · | · | · | · | · | -21
Cc1c(N2C(=O)c3ccccc3C2=O)c(=O)n(-c2ccccc2)n1C | 9 | -6 | -11 | 1.1 | 1.1 | ·
CC(=O)Nc1ccc2nc(N)sc2c1 | -2 | · | · | · | · | 4

Screens from PubChem.
